Rows were chosen to be rich in hits. Some 2.9% of all compounds tested hit in one or more screens of this group.
LMP1 NFkB inh: reduces LMP1-driven NF-kappaB luciferase signal | LMP1-induced NF-kappaB luciferase reporter cells, luminescence | inhibition, % at 12.5 µM | hit rate 0.69% among 350,000; in the data active = inhibition above about 41%;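 also: 0% = neutral control wells and 100% = reference inhibitor control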
Peg3 promoter: inhibitors of Peg3 promoter; HeLa PEG-Prom luciferase reporter, luminescence, overnight; hit rate 1.7% among 360,000; inhibition, % at 20 µM; AID 588405;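 active = inhibition of at least 50% at 20 µM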
CF NFkB block: cystic fibrosis NF-kB activation inhibition; KKLEB NF-kB-GFP reporter, PAF-induced, GFP fluorescence overnight; inhibition, % at 5 µM; hit rate 0.86% among 360,000; AID 588850;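 active = at least 50% inhibition at 5 µM, scaled per plate between neutral and stimulator controls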;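 also: PAF is a Pseudomonas aeruginosa culture filtrate used as stimulus; plate controls were PAF-stimulated DMSO wells for no effect and unstimulated DMSO wells for full effect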
KKLEB cytotox: CF airway cell cytotoxicity counter-screen | KKLEB CF airway cells viability, ATPlite luminescence, overnight; active compounds read low; cells stimulated with P. aeruginosa culture filtrate | activity change (cytotoxicity), % at 5 µM | hit rate 0.36% among 360,000 | AID 602141;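 active = corrected activity change at or below -50% at 5 µM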
Shn3 3UTR inh: reduces Shn3 3'UTR luciferase signal in osteoblasts; Clone20 osteoblast Shn3 3'UTR firefly luciferase, 24 h; inhibition, % at 12.5 µM; hit rate 0.52% among 360,000; AID 588674;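 active = mean inhibition of at least 75% with every replicate also reaching 75%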;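 also: 0% = median of neutral control wells and 100% = pilot-screen positive control compound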
HIF-2a inh: blocks HIF-2a reporter activity; 786-0 RCC cells HIF-2a reporter, luciferase luminescence, overnight; inhibition, % at 18.8 µM; hit rate 0.72% among 360,000;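 active = inhibition of the luminescence signal of 40% or more relative to plate controls, in a single-dose primary screen at 18.75 µM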
CF NFkB conf: CF NF-kB inhibition confirmation, single concentration; KKLEB CF airway cells, PAF-induced NF-kB-GFP fluorescence, overnight; shares compounds with CF NFkB block; hit rate 64% among 1,300; AID 602472; inhibition, % at 5 µM; in the data active = inhibition above about 40%;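 also: stimulus PAF is a Pseudomonas aeruginosa filtrate and not platelet activating factor; plate controls were DMSO wells with stimulus for no effect and unstimulated DMSO wells for full effect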
Mdm2-MdmX confirm: confirmation of inhibitors of human Mdm2/MdmX interaction, set 2 | SaOS-2 split-luciferase Mdm2/MdmX complementation, luminescence | inhibition, % at 8 µM | shares compounds with HIF-2a inh | hit rate 99% among 740;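 active = mean inhibition of the luminescence signal across two replicates at or above 26 percent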
Target sequence (O15151 whole entry, looked up): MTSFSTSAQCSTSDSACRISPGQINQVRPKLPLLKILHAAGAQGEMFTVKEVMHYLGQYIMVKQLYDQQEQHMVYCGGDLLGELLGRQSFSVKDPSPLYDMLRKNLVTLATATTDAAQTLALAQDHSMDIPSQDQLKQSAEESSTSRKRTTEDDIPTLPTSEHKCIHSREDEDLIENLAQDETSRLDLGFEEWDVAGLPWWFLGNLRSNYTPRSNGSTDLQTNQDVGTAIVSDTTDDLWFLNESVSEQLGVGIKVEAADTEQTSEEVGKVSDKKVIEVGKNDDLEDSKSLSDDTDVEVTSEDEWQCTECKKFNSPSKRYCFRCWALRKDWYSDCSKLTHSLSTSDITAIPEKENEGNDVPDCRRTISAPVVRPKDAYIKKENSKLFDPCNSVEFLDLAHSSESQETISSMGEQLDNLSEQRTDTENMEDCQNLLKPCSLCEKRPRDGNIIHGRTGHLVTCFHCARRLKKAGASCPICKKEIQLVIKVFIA
Target sequence (Q00987 whole entry, looked up): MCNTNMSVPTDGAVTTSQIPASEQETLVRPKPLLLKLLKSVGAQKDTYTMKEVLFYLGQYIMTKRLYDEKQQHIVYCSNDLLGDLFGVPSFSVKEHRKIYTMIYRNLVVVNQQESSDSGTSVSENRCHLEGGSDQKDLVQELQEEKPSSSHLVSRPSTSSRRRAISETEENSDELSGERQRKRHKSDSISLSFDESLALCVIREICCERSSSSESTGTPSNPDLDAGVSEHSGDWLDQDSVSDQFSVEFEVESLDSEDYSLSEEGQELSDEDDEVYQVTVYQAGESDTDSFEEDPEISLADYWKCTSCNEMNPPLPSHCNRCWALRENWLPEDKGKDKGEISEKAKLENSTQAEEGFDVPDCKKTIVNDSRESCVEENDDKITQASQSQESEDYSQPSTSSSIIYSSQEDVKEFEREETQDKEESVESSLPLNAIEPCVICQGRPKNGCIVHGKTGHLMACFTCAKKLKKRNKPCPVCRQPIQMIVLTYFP
HIF-2a conf: HIF-2a inhibition, single concentration confirmation | shares compounds with HIF-2a inh | 786-0 RCC cells, HIF-2a luciferase reporter luminescence, overnight | inhibition, % at 18.8 µM | hit rate 56% among 1,800;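 active = mean inhibition across four replicates of at least 40 percent at the single tested concentration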
HIF-1a cs: inhibits HIF-1a reporter, a counter-screen for HIF-2a inhibitors | shares compounds with HIF-2a inh | MiaPaCa-2 HIF-1a luciferase reporter, desferoxamine, overnight | inhibition, % at 18.8 µM | hit rate 72% among 1,800 | AID 651589;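 active = mean inhibition of the reporter signal across four replicates at the single tested dose of 50% or more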
Starred values were filed as active, the others as inactive; i = inactive; · = no result shown.

SMILES	LMP1 NFkB inh	Peg3 promoter	CF NFkB block	KKLEB cytotox	Shn3 3UTR inh	HIF-2a inh	CF NFkB conf	HIF-2a conf	HIF-1a cs	others
CC(C)C[C@H](NC(=O)c1nc[nH]c1C(=O)N1CCN(C(=O)OC(C)(C)C)CC1)C(=O)OCc1ccccc1	-2.4	11.3	11.8	0.4	8.0	2.9	·	·	·
O=C(NCc1ccco1)c1nc2c(nnn2Cc2ccccc2Cl)c(=O)[nH]1	31.2	93.8*	89.7*	-48.8	11.1	45.3*	99.9*	57.1*	105.9*
C=C(C(=O)c1ccccc1)C(NC(C)(C)C)c1ccccc1 (stereo unspecified)	90.7*	104.4*	50.5*	-35.2	37.3	85.4*	-403.6	98.3*	105.4*
Cc1nc2ccc(NC(=O)c3ccccc3)cc2s1	-6.0	-250.9	3.7	3.6	2.7	-206.3	·	·	·
COc1ccc(CCN(C)C(=O)c2cc(-c3ccccc3)nc3ccc(C)cc23)cc1OC	8.7	2.4	10.7	2.3	3.6	-18.1	·	·	·
C[C@H](CO)N1C[C@H](C)[C@H](CN(C)Cc2cncnc2)Oc2ncc(C#CC3(O)CCCC3)cc2C1=O	0.3	-24.9	-9.0	1.1	-12.3	-1.8	·	·	·
O=C(NCc1cccnc1)/C(=C\c1ccc(-c2cccc(Cl)c2)o1)S(=O)(=O)c1ccccc1	-1.6	104.2*	70.3*	-19.4	97.1*	97.8*	76.5*	99.0*	104.7*
O=C(NNC(=O)c1ccccc1C(F)(F)F)c1csc(N2CCOCC2)n1	-4.2	-3.8	25.4	-5.4	6.4	17.2	·	·	·
O=C(CCN1C(=O)/C(=C/c2ccccc2)SC1=S)Nc1cccnc1	-5.4	-8.8	15.7	1.6	14.6	9.7	·	·	·
CSc1ncc(Cl)c(C(=O)Nc2ccccc2[N+](=O)[O-])n1	0.2	-8.7	-14.7	6.7	-26.3	11.4	·	·	·
C=CCNC(=O)/C(C#N)=C/c1ccc(OS(=O)(=O)c2ccc(C)cc2)c(OC)c1	0.7	7.5	75.0*	-17.5	11.9	59.3*	-38.8	45.6*	97.0*
O=C(O)C1CCC2CCCC21 (stereo unspecified)	·	1.0	6.7	-4.9	-3.7	5.0	·	·	·
COC(=O)C(=Cc1ccccc1[N+](=O)[O-])C(=O)OC	-36.1	52.6*	59.1*	-2.1	39.4	76.6*	9.5	72.5*	59.1*
O=C(C=Cc1ccccc1)CC(c1ccccc1)N1CCOCC1 (stereo unspecified)	-48.7	108.3*	93.7*	-35.7	23.9	69.7*	i	-26.3	102.4*
CCOc1cc(/C=C2\COc3ccccc3C2=O)cc(Br)c1OCC(=O)N(C)C	11.2	104.7*	97.8*	-32.1	75.3	90.7*	-195.8	60.5*	105.3*
O=C(O)c1ccc(Cl)c(S(=O)(=O)N(Cc2ccccc2)c2ccc(Cl)cc2)c1	0.1	0.9	-17.4	8.3	-24.7	8.9	·	·	·
COC(=O)c1cc(=O)n(Cc2cccs2)c(=Nc2ccc(F)cc2)s1	0.5	80.6*	54.6*	-28.1	4.8	66.5*	-41.5	38.8	106.2*
CCN(CC)S(=O)(=O)c1cccc(NC(=O)Nc2cccc(C(F)(F)F)c2)c1	46.0*	45.9	63.0*	-30.8	65.3	40.9*	38.0	-14.2	101.7*	Mdm2-MdmX confirm=95.2*
O=c1c2ccccc2nc(COc2ccccc2)n1/N=C/c1cn[nH]c1-c1ccccc1	6.7	23.8	15.6	-6.2	-23.1	-13.8	·	·	·
CCOC(=O)c1c(C)[nH]c(C)c1C(=O)CSc1nc2ccccc2n1CC	3.9	13.1	6.3	-6.2	-2.7	6.9	·	·	·

Compound activity as filed in PubChem.
